Here are results for 40 molecules from PubChem BioAssay.

Potency and affinity values are given separately. Records with an inconclusive call do not appear. Where a call stands in place of a potency, no number is given. The source made the active and inactive calls. Unless noted, no rule for the calls is given here.

The first test is described as follows: CMV-driven luciferase expression suppression in HEK293 – cell-based, luminescence, dry powder, counter-screen for Pax8 inhibitor project, dose response (AID 743020;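 active = signal-lowering compounds whose fitted half-maximal concentration is at or below twice the top tested dose in every run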;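 also: HEK293 cells stably expressing the CMV luciferase reporter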). To be noted: HEK293 CMV-luciferase reporter, SteadyGlo luminescence, 24 h; series mostly up to 35 µM.
With `COc1cccc(-c2cnc3c(NC=O)cc(-c4ccc(OC)cc4OC)cn23)c1`, the result was inactive.

As for `CCC(=O)N1CCN(c2ccc(NC(=O)c3ccc([N+](=O)[O-])o3)cc2)CC1`, the molecule was classed as inactive.

For the molecule `COc1ccc([N+](=O)[O-])c(S(=O)(=O)c2ccccc2)n1`, the outcome was inactive.

Turning to `CCOC(=O)/C=C/C(=O)Nc1cc(S(=O)(=O)Nc2ccc(OC)cc2)ccc1N1CCOCC1`, the outcome was inactive.

In the case of `CCCCCCCn1c2c(c(=N)c3c1CCC3)CCCC2`, the outcome was inactive.

As for `C[n+]1c2n(c3ccccc31)N=C(c1cc(C(C)(C)C)c(O)c(C(C)(C)C)c1)CS2`, the result was inactive.

As for `CNC(=O)c1cc(Oc2ccc(NC(=O)Nc3ccc(Cl)c(C(F)(F)F)c3)cc2)ccn1`, the molecule was called inactive.

For `Cc1ccc(S(=O)(=O)NCc2ccc(C(=O)N3CCN(c4ccc([N+](=O)[O-])cc4)CC3)cc2)cc1`, the molecule was called inactive.

On to `CN=c1scc(-c2cccs2)n1/N=C/c1ccccc1O`, for which the call was inactive.

As to `Oc1ccc(C[C@H]2CNC(=S)N2CC2CCCN2C[C@H](Cc2ccc(O)cc2)N2C[C@H](Cc3ccc(O)cc3)N(CC3CCCCC3)C2=S)cc1` (stereo not given in full), the molecule was called inactive.

For `CCn1c2ccccc2c2cc(NC(=O)c3cc(OC)cc(OC)c3)ccc21`, the molecule was called inactive.

Take `CCCCCCN(C(=O)CCCN1C(=O)NC(c2ccc(-c3ccccc3)cc2)C(C(=O)OCc2ccccc2)=C1C)C(C)C(=O)NCCCC` (stereo not given): the result was inactive.

Regarding `Cc1cc(C)c(C(=O)/C=C/c2cccc3ccccc23)c(=O)[nH]1`, the molecule was called inactive.

Take `CCCCCc1cc(=O)oc2c(C(CCN3CCCCC3)c3ccc4c(c3)OCO4)c(OC)cc(OC)c12` (stereo not given): the result was inactive.

Consider `Cn1nnnc1Sc1ncnc2scc(-c3ccc[nH]3)c12`, for which the molecule was classed as inactive.

For `COc1cccc(-c2nc(CS(=O)(=O)CC(=O)NCCCN3CC(C)CC(C)C3)c(C)o2)c1` (stereo not given), the outcome was inactive.

Turning to `COCCN(CC(=O)NC1CCCCC1)C(=O)/C=C/C(=O)c1ccc(OC)cc1O`, the result was inactive.

As for `CCCCCc1c(-c2ccccc2OC)ncn1CCc1ccccc1OC`, the call was inactive.

In the case of `CC(=O)Nc1ccc(NC(=O)c2nc(S(=O)(=O)Cc3ccccc3)ncc2Cl)cc1`, the outcome was inactive.

Turning to `Cc1ccc(NC(=O)/C=C/c2ccc([N+](=O)[O-])s2)c(C)c1`, the result was inactive.

Regarding `CCCCn1c(N)c(N(CCC(C)C)C(=O)COC(=O)c2ccc([N+](=O)[O-])s2)c(=O)[nH]c1=O`, the molecule was classed as inactive.

As to `CC1=CC(=O)C(C(C)C)=C/C1=N/OS(=O)(=O)c1ccccc1`, the molecule was classed as inactive.

For the molecule `CCCCn1c(=O)[nH]c(=O)c2c1nc(Cn1ncc(Cl)c(Cl)c1=O)n2CCC`, the outcome was inactive.

For the molecule `CCN(CC)c1ccc2c(cc1=O)[C@@H](NC)CCc1cc(OC)c(OC)c(OC)c1-2`, the call was inactive.

For the molecule `COc1cccc2c1C(=O)c1c(O)c3c(c(O)c1C2=O)CC(O)(C(C)=NNC(=O)c1ccc(Cl)c(Cl)c1)CC3OC1CC(N)C(O)C(C)O1` (stereo not given), the outcome was inactive.

With `Cc1ccc(CCc2nnc(SCC(=O)Nc3cccc(Cl)c3)n2-c2ccccc2)o1`, the result was inactive.

Regarding `CN(N=Nc1nc[nH]c1C(N)=O)C1CCCCC1`, the result was inactive.

Consider `Cc1cc(C)n(-c2nc(NCCN(C)C)c3c4c(sc3n2)CCCC4)n1`, for which the call was inactive.

As to `CSc1nc(-c2ccccc2)nc(C(Cl)Cl)n1`, the call was inactive.

For the molecule `O=C(Cn1ncc(Cl)c(Cl)c1=O)Nc1ccc2c(c1)OCO2`, the outcome was inactive.

As to `CC(C)C(=O)N1CCN(c2ccc(NC(=O)c3ccc([N+](=O)[O-])o3)cc2Cl)CC1`, the result was inactive.

For `C=C1C(=O)[C@@]23[C@H](O)C[C@@H]4C(C)(C)CC[C@H](O)[C@]4(C)[C@@H]2C[C@H](O)[C@@H]1[C@H]3O`, the molecule was called inactive.

`O=C(Cn1ncc(Cl)c(Cl)c1=O)NC(=O)NC1CCCCC1`: the molecule was called inactive.

As for `C=C1C(=O)O[C@@H]2[C@H]1[C@@H](OC(=O)/C(C)=C/C)C/C(C)=C\C(=O)/C=C(\C)[C@@H]2O`, the molecule was called inactive.

Consider `N#Cc1nc(NCC(F)F)nc(Nc2cc(F)cc(F)c2)n1`, for which the molecule was called inactive.

As for `CCOc1ccc(C(=O)C(CN2CCOCC2)c2ccccc2)cc1` (stereo not given), the molecule was called inactive.

As for `Cc1ccc2nc(NNC(=O)c3ccc(S(=O)(=O)N4CCc5ccccc5C4)cc3)sc2c1`, the result was inactive.

On to `Cn1nnnc1Sc1ncnc2scc(-c3ccccc3Cl)c12`, for which the result was inactive.

Consider `O=C(COC(=O)c1ccco1)Nc1cccc(S(=O)(=O)N2CCOCC2)c1`, for which the call was inactive.

`CCN(CC)S(=O)(=O)c1cc(OC)ccc1N=Nc1ccc(O)c2ncccc12`: the result was inactive.

Another test is described as follows: general cell-killing toxicity readout – plate reader, dry powder samples, cytotoxicity control for PAX8 inhibitor project, dose response (AID 743021). To be noted: cell line, non-specific cytotoxicity counter-screen; series mostly up to 35 µM. In general terms: A counterscreen serves to expose hits that act by an unwanted route or on another target.
With `COc1cccc(-c2cnc3c(NC=O)cc(-c4ccc(OC)cc4OC)cn23)c1`, the molecule was called inactive.

Regarding `CCC(=O)N1CCN(c2ccc(NC(=O)c3ccc([N+](=O)[O-])o3)cc2)CC1`, the result was inactive.

For `COc1ccc([N+](=O)[O-])c(S(=O)(=O)c2ccccc2)n1`, the result was inactive.

Regarding `CCOC(=O)/C=C/C(=O)Nc1cc(S(=O)(=O)Nc2ccc(OC)cc2)ccc1N1CCOCC1`, the call was inactive.

Regarding `CCCCCCCn1c2c(c(=N)c3c1CCC3)CCCC2`, the call was inactive.

For the molecule `C[n+]1c2n(c3ccccc31)N=C(c1cc(C(C)(C)C)c(O)c(C(C)(C)C)c1)CS2`, the outcome was inactive.

`CNC(=O)c1cc(Oc2ccc(NC(=O)Nc3ccc(Cl)c(C(F)(F)F)c3)cc2)ccn1`: the molecule was classed as inactive.

On to `Cc1ccc(S(=O)(=O)NCc2ccc(C(=O)N3CCN(c4ccc([N+](=O)[O-])cc4)CC3)cc2)cc1`, for which the outcome was inactive.

On to `CN=c1scc(-c2cccs2)n1/N=C/c1ccccc1O`, for which the result was inactive.

With `Oc1ccc(C[C@H]2CNC(=S)N2CC2CCCN2C[C@H](Cc2ccc(O)cc2)N2C[C@H](Cc3ccc(O)cc3)N(CC3CCCCC3)C2=S)cc1` (stereo not given in full), the result was inactive.

On to `CCn1c2ccccc2c2cc(NC(=O)c3cc(OC)cc(OC)c3)ccc21`, for which the molecule was called inactive.

For `CCCCCCN(C(=O)CCCN1C(=O)NC(c2ccc(-c3ccccc3)cc2)C(C(=O)OCc2ccccc2)=C1C)C(C)C(=O)NCCCC` (stereo not given), the outcome was inactive.

`Cc1cc(C)c(C(=O)/C=C/c2cccc3ccccc23)c(=O)[nH]1`: the molecule was classed as inactive.

`CCCCCc1cc(=O)oc2c(C(CCN3CCCCC3)c3ccc4c(c3)OCO4)c(OC)cc(OC)c12` (stereo not given): the molecule was called inactive.

Take `Cn1nnnc1Sc1ncnc2scc(-c3ccc[nH]3)c12`: the result was inactive.

As to `COc1cccc(-c2nc(CS(=O)(=O)CC(=O)NCCCN3CC(C)CC(C)C3)c(C)o2)c1` (stereo not given), the result was inactive.

For `COCCN(CC(=O)NC1CCCCC1)C(=O)/C=C/C(=O)c1ccc(OC)cc1O`, the call was inactive.

As for `CCCCCc1c(-c2ccccc2OC)ncn1CCc1ccccc1OC`, the molecule was classed as inactive.

Take `CC(=O)Nc1ccc(NC(=O)c2nc(S(=O)(=O)Cc3ccccc3)ncc2Cl)cc1`: the result was inactive.

As to `Cc1ccc(NC(=O)/C=C/c2ccc([N+](=O)[O-])s2)c(C)c1`, the molecule was called inactive.

For `CCCCn1c(N)c(N(CCC(C)C)C(=O)COC(=O)c2ccc([N+](=O)[O-])s2)c(=O)[nH]c1=O`, the result was inactive.

In the case of `CC1=CC(=O)C(C(C)C)=C/C1=N/OS(=O)(=O)c1ccccc1`, the molecule was classed as inactive.

As to `CCCCn1c(=O)[nH]c(=O)c2c1nc(Cn1ncc(Cl)c(Cl)c1=O)n2CCC`, the molecule was classed as inactive.

Regarding `CCN(CC)c1ccc2c(cc1=O)[C@@H](NC)CCc1cc(OC)c(OC)c(OC)c1-2`, the molecule was called inactive.

Take `COc1cccc2c1C(=O)c1c(O)c3c(c(O)c1C2=O)CC(O)(C(C)=NNC(=O)c1ccc(Cl)c(Cl)c1)CC3OC1CC(N)C(O)C(C)O1` (stereo not given): the result was inactive.

For `Cc1ccc(CCc2nnc(SCC(=O)Nc3cccc(Cl)c3)n2-c2ccccc2)o1`, the outcome was inactive.

For `CN(N=Nc1nc[nH]c1C(N)=O)C1CCCCC1`, the molecule was classed as inactive.

Consider `Cc1cc(C)n(-c2nc(NCCN(C)C)c3c4c(sc3n2)CCCC4)n1`, for which the molecule was called inactive.

In the case of `CSc1nc(-c2ccccc2)nc(C(Cl)Cl)n1`, the outcome was inactive.

For `O=C(Cn1ncc(Cl)c(Cl)c1=O)Nc1ccc2c(c1)OCO2`, the call was inactive.

For the molecule `CC(C)C(=O)N1CCN(c2ccc(NC(=O)c3ccc([N+](=O)[O-])o3)cc2Cl)CC1`, the result was inactive.

Turning to `C=C1C(=O)[C@@]23[C@H](O)C[C@@H]4C(C)(C)CC[C@H](O)[C@]4(C)[C@@H]2C[C@H](O)[C@@H]1[C@H]3O`, the molecule was called inactive.

In the case of `O=C(Cn1ncc(Cl)c(Cl)c1=O)NC(=O)NC1CCCCC1`, the call was inactive.

Take `C=C1C(=O)O[C@@H]2[C@H]1[C@@H](OC(=O)/C(C)=C/C)C/C(C)=C\C(=O)/C=C(\C)[C@@H]2O`: the result was inactive.

Turning to `N#Cc1nc(NCC(F)F)nc(Nc2cc(F)cc(F)c2)n1`, the outcome was inactive.

On to `CCOc1ccc(C(=O)C(CN2CCOCC2)c2ccccc2)cc1` (stereo not given), for which the result was inactive.

`Cc1ccc2nc(NNC(=O)c3ccc(S(=O)(=O)N4CCc5ccccc5C4)cc3)sc2c1`: the molecule was classed as inactive.

For `Cn1nnnc1Sc1ncnc2scc(-c3ccccc3Cl)c12`, the molecule was classed as inactive.

Turning to `O=C(COC(=O)c1ccco1)Nc1cccc(S(=O)(=O)N2CCOCC2)c1`, the call was inactive.

With `CCN(CC)S(=O)(=O)c1cc(OC)ccc1N=Nc1ccc(O)c2ncccc12`, the call was inactive.
